Reference: PubChem BioAssay (Tox21)
Several values for one entry are separate records, joined by “and”; a condition that tells them apart may be missing. Identical values can stand only once. Results filed as inconclusive are left out. Activity calls are given as the source filed them. Unless noted, the call rests on the fitted dose curve; in most records, active means well fitted curve in the direction sought with a large enough effect in the repeat runs; inconclusive means weak or mixed curves; inactive means no such curve, though single readings can be large; an effect the other way counts as inactive or inconclusive.

Experiments:
[1] = qHTS assay for small molecule agonists of the p53 signaling pathway (AID 651631; calls by dose curve; further: nearly all actives have a fitted effect of over 15% in size; further: potency means the concentration at half of the fitted maximal effect)
Method in brief: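 Stably transfected HCT-116 cells (beta-lactamase behind p53 response elements) get compounds after a 5 h settling period; 16 h later at 37 °C, FRET substrate is loaded and fluorescence read after 2 h.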

[2] = qHTS assay for small molecules that induce genotoxicity in human embryonic kidney cells expressing luciferase-tagged ATAD5 (AID 651632); further: nearly all actives have a fitted effect of over 15% in size
Method in brief: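 DMSO vehicle served as the control. HEK293T reporter cells, 16 hr at 37C, then 30 min Amplite at room temperature; ATAD5 induction is measured as luciferase activity.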

[3] = qHTS assay for small molecules that induce genotoxicity in human embryonic kidney cells expressing luciferase-tagged ATAD5 - cell viability (AID 651634; calls by dose curve; further: nearly all actives have a fitted effect of over 25% in size; further: potency means the concentration at half of the fitted maximal effect)
Method in brief: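 Here HEK293T cells with the ATAD5 luciferase reporter are incubated with test compounds for 15.5 hr, and cytotoxicity is then gauged by measuring protease activity in live cells using fluorescence.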

[4] = qHTS assay for small molecule disruptors of the mitochondrial membrane potential - cell viability (AID 720634; calls by dose curve; further: nearly all actives have a fitted effect of over 20% in size; further: potency means the concentration at half of the fitted maximal effect)
Method in brief: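 Viability of HepG2 cells is scored from ATP content by luminescence; cells are exposed to compound for 1 hr at 37 C and 5% CO2, then dosed with m-MPI dye before the CellTiter-Glo reagent.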

[5] = qHTS assay to test for compound auto fluorescence at 590 nm (red) in HepG2 cells (AID 720674)
Method in brief: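 Rose Bengal sodium served as the red fluorophore standard. HepG2 monolayers (overnight attachment, MEM with 10% FBS) were exposed to test compounds for 1 hr at 37 C and read at Ex 540/Em 590 nm.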

[6] = qHTS assay to test for compound auto fluorescence at 535 nm (green) in HepG2 cells (AID 720675); further: potency means the concentration at half of the fitted maximal effect
[7] = qHTS assay to test for compound auto fluorescence at 460 nm (blue) in HEK293 cells (AID 720678); further: potency means the concentration at half of the fitted maximal effect
Method in brief: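 After cell attachment (4-5 hr, 37C), compounds were pinned onto HEK293 monolayers in 10% dialyzed FBS medium. The blue channel (405/460 nm) was read following overnight culture. Equivalency was calculated against triamterene.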

[8] = qHTS assay to test for compound auto fluorescence at 590 nm (red) in HEK293 cells (AID 720679)
Method in brief: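 Plates of HEK293 cells (10% dialyzed FBS) are treated with 23 nL compound or DMSO vehicle after a 4-5 hr attachment period, incubated overnight at 37C, and read for red fluorescence at 540/590nm.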

[9] = qHTS assay to test for compound auto fluorescence at 535 nm (green) in HEK293 cells (AID 720680); further: potency means the concentration at half of the fitted maximal effect
[10] = qHTS assay to test for compound auto fluorescence at 460 nm (blue) in HEK293 cell free culture (AID 720681); further: potency means the concentration at half of the fitted maximal effect
Method in brief: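 Test compounds were pinned into cell-free culture medium (DMEM with 10% FBS) and fluorescence was read directly at Ex/Em 405/460 nm. Signals were expressed as fluorescence equivalents of triamterene, with DMSO vehicle as control.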

[11] = qHTS assay to test for compound auto fluorescence at 535 nm (green) in HEK293 cell free culture (AID 720682); further: potency means the concentration at half of the fitted maximal effect
Method in brief: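 Using fluorescein as calibrant, autofluorescence was quantified at 485/535 nm in cell-free DMEM containing 10% FBS after pintool addition of compound or vehicle.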

[12] = qHTS assay to test for compound auto fluorescence at 590 nm (red) in HepG2 cell free culture (AID 720684)
Method in brief: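 Ex 540 / Em 590 nm read of compound in cell-free MEM (10% FBS). Rose Bengal sodium reference.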

[13] = qHTS assay to test for compound auto fluorescence at 460 nm (blue) in HepG2 cell free culture (AID 720685); further: potency means the concentration at half of the fitted maximal effect
Method in brief: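 Cell-free plates of MEM plus 10% FBS received 23 nL compound or DMSO vehicle; blue-channel (405/460 nm) intensity scored against triamterene as reference fluorophore.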

[14] = qHTS assay to test for compound auto fluorescence at 535 nm (green) in HepG2 cell free culture (AID 720686); further: potency means the concentration at half of the fitted maximal effect
[15] = qHTS assay to test for compound auto fluorescence at 460 nm (blue) in HepG2 cells (AID 720687); further: potency means the concentration at half of the fitted maximal effect
Method in brief: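 Cells (2,000/well in MEM with 10% FBS) attached overnight at 37 C, then were exposed to compound or DMSO for 1 hr at 37 C, 5% CO2. Fluorescence read at Ex/Em 405/460 nm, expressed as triamterene-equivalent signal.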

[16] = biological target: Glucocorticoid receptor (Homo sapiens) (UniProt P04150); test: qHTS assay to identify small molecule agonists of the glucocorticoid receptor (GR) signaling pathway (AID 720691; active means well fitted activation curve with a large enough effect in the signal ratio in the repeat runs, not every such curve was filed as active; the % refers to the signal ratio; further: potency means the concentration at half of the fitted maximal effect); conditions: GR-bla HeLa, beta-lactamase reporter ratio, 18 h; activation: at 62.4 µM (top of the series)
Chain of Glucocorticoid receptor (Homo sapiens) (P04150 whole entry, looked up): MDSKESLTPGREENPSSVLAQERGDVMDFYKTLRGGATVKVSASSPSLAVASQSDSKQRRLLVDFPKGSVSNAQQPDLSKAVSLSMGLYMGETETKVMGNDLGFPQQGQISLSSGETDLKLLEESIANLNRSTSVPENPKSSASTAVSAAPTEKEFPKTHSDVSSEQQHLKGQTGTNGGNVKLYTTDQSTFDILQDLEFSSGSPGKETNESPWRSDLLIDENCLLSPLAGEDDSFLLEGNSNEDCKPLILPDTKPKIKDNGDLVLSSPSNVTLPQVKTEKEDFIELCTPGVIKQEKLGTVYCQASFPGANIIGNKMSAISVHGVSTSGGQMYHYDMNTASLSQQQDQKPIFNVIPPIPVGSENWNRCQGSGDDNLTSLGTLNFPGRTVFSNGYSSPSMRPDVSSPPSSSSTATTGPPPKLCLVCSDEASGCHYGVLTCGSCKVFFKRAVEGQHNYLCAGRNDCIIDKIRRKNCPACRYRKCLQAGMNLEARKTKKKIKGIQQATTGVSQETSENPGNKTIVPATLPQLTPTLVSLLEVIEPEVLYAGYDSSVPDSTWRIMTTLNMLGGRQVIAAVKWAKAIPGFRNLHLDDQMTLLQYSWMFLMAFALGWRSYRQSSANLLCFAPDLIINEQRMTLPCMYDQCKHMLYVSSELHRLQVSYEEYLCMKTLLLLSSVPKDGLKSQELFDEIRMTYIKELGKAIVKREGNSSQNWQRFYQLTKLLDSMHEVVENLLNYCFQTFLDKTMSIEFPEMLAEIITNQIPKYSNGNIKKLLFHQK
Method in brief: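 Compounds in DMSO, alongside positive controls, were added to GR-bla HeLa reporter cells and incubated 18 h at 37 C; GRE-driven beta-lactamase was detected by fluorescence after 2 h with FRET substrate at room temperature.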

[17] = qHTS assay for small molecule disruptors of the mitochondrial membrane potential (AID 720635); further: potency means the concentration at half of the fitted maximal effect
Method in brief: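 HepG2 cells (2,000/well) attached overnight at 37C, then took compound for 1 hr at 37C, 5% CO2. Mito-MPS dye was added for 30 min; fluorescence was read at 490/535 nm (monomers) and 540/590 nm (aggregates).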

[18] = qHTS assay to test for compound auto fluorescence at 590 nm (red) in HEK293 cell free culture (AID 720683)
Method in brief: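 Tox21 10K library compounds were pinned into cell-free DMEM with 10% FBS and fluorescence was read at excitation 540 nm. Activity is expressed as Rose Bengal sodium equivalency.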

[19] = biological target: Glucocorticoid receptor (Homo sapiens) (UniProt P04150); test: qHTS assay to identify small molecule antagonists of the glucocorticoid receptor (GR) signaling pathway (AID 720692; active means well fitted inhibition curve with a large enough effect in the signal ratio in the repeat runs, not every such curve was filed as active; the % refers to the signal ratio; further: potency means the concentration at half of the fitted maximal effect)
Method in brief: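 In a 1536-well cell format, compounds were added 4 h after seeding GR-bla HeLa cells, together with dexamethasone at 5 nM final; reporter activity was measured by FRET-substrate fluorescence following 18 h at 37 C.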

[20] = qHTS assay for small molecule agonists of the p53 signaling pathway - cell viability (AID 651633; calls by dose curve; further: nearly all actives have a fitted effect of over 30% in size; further: potency means the concentration at half of the fitted maximal effect)
Method in brief: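 p53RE-bla cells, seeded at 4,000 per well and rested 5 h at 37 C/5% CO2, received compounds in DMSO for 16 h at 37 C. CellTiter-Glo was then added, and luminescence was read after 30 min at room temperature to gauge cytotoxicity.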

Measured: Potency
Tags describe the fitted curve by direction and shape or compound fluorescence and quenching.

CCN(CC)CCNc1ccc(CO)c2sc3ccccc3c(=O)c12
active: [1] 5.96 µM | [3] 23.7 µM | [16] 19 µM
not listed: [17] | [18] | [19] | [20]
inactive: all other assays above

Cc1cn[nH]c1
not listed: [20]
inactive: all other assays above

CCOC(=O)COc1ccc(C)cc1
not listed: [16] | [19] | [20]
inactive: all other assays above

CCCCCCOc1ccc(O)cc1
active: [1] 24.3 µM | [17] 12.2 µM
not listed: [2] | [4] | [16] | [19] | [20]
inactive: all other assays above

N[C@@H](CSSC[C@H](N)C(=O)O)C(=O)O
not listed: [17] | [19] | [20]
inactive: all other assays above

O=Nc1ccc(NO)cc1
active: [17] 50.5 µM
not listed: [1] | [19]
inactive: all other assays above

CCC(C)c1cc([N+](=O)[O-])cc([N+](=O)[O-])c1OC(=O)OC(C)C (centres undefined)
active: [1] 30.6 µM | [3] 61.1 µM | [4] 21.7 µM | [17] 3.06 µM
not listed: [19] | [20]
inactive: all other assays above

ClC/C=C\CCl
not listed: [16] | [19] | [20]
inactive: all other assays above

Nc1ccc2cc3ccc(N)cc3nc2c1
active: [1] 3.35 µM and 3.06 µM | [17] 2.66 µM and 1.22 µM | [6] 12.6 µM | [7] 12.6 µM [fluorescent] | [9] 11.2 µM [fluorescent] | [10] 11.2 µM | [11] 11.2 µM [fluorescent] | [13] 11.2 µM [fluorescent] | [14] 11.2 µM [fluorescent] and 7.08 µM [fluorescent] | [15] 12.6 µM [fluorescent] | [16] 6.16 µM
inactive: [2] | [4] | [5] | [8] | [18] | [12]

CCCCC(CC)COC(=O)c1ccc(O)cc1 (centres undefined)
active: [20] 54.3 µM | [4] 8.6 µM and 24.3 µM | [17] 5.43 µM and 6.11 µM
not listed: [1] | [16] | [19]
inactive: all other assays above

CCCCCCCCCCCC(=O)N(CC)CC
not listed: [16] | [19] | [20]
inactive: all other assays above

CCOC(=O)C1=C(C)NC(C)=C(C(=O)OCC)C1c1ccccc1/C=C/C(=O)OC(C)(C)C
active: [1] 29.8 µM | [17] 10.6 µM
not listed: [3] | [4] | [16] | [19] | [20]
inactive: all other assays above

O=C1NCN(c2ccccc2)C12CCN(CCCC(c1ccc(F)cc1)c1ccc(F)cc1)CC2
active: [20] 26.6 µM | [3] 26.6 µM | [4] 21.1 µM | [17] 19.7 µM
not listed: [1] | [16] | [19]
inactive: all other assays above

CCCCCCCCCCCCOC(=O)c1cc(O)c(O)c(O)c1
active: [1] 68.3 µM and 61.1 µM | [20] 48.3 µM and 48.6 µM | [3] 60.9 µM and 13.7 µM | [4] 60.9 µM and 54.5 µM | [17] 3.05 µM and 4.33 µM
not listed: [2] | [16] | [19]
inactive: all other assays above

CCCCCCCCCCOCC(O)CN (centres undefined)
active: [1] 33.5 µM | [19] 26.8 µM
not listed: [3] | [16] | [17] | [20]
inactive: all other assays above

CCCSS/C(CCO)=C(\C)N(C=O)Cc1cnc(C)nc1N
not listed: [1] | [16] | [19]
inactive: all other assays above

CC(C)c1cccc(C(C)C)c1N1C(=O)c2ccc(O)cc2C1=O
active: [1] 1.54 µM | [4] 9.69 µM | [17] 1.22 µM | [7] 39.8 µM [fluorescent] | [10] 35.5 µM | [13] 39.8 µM [fluorescent] | [15] 35.5 µM [fluorescent] | [19] 38.9 µM
not listed: [16] | [20]
inactive: all other assays above

CC(=O)Oc1ccc(C2(c3ccc(OC(C)=O)cc3)C(=O)Nc3ccccc32)cc1
active: [1] 211 nM and 237 nM | [20] 150 nM and 266 nM | [19] 16.9 µM and 26.8 µM
not listed: [4] | [17]
inactive: all other assays above

CCCCCCCCCCCCCOP(=O)(O)O
active: [20] 48.6 µM
not listed: [1] | [17]
inactive: all other assays above

Nc1cc(Cl)c([N+](=O)[O-])cc1O
active: [3] 68 µM | [17] 19.2 µM
not listed: [1]
inactive: all other assays above

O[C@@H](c1cc(C(F)(F)F)nc2c(C(F)(F)F)cccc12)[C@H]1CCCCN1
active: [20] 21.1 µM | [3] 23.7 µM
not listed: [1] | [4] | [16] | [17] | [19]
inactive: all other assays above

COCC(=O)O[C@]1(CCN(C)CCCc2nc3ccccc3[nH]2)CCc2cc(F)ccc2[C@@H]1C(C)C
active: [20] 11.9 µM | [3] 10.6 µM | [4] 26.6 µM | [17] 3.35 µM
not listed: [1] | [16] | [18] | [19]
inactive: all other assays above

COC(=O)CC(C)CCC=C(C)C (centres undefined)
not listed: [1]
inactive: all other assays above

CCN(CC)CCCN(c1ccccc1)C1Cc2ccccc2C1
active: [20] 13.3 µM | [3] 23.7 µM | [4] 29.8 µM
not listed: [1] | [16] | [17] | [19]
inactive: all other assays above

Cc1c(C)n(Cc2ccccc2)c2ccc(C(=O)OCCN(C)C)cc12
not listed: [1] | [17] | [19]
inactive: all other assays above

CNC(=S)NN
not listed: [1] | [17]
inactive: all other assays above
